Sampled rows, rich in hits. Any-hit rate of the full collection: about 10%.
GPT2 inh – GPT2 alanine aminotransferase inhibition | Q8TD30 | 100,000 compounds, 0.25% hits | AID 1671188 | Potency, µM (titrated, usually from 57.7 µM), inactives show at the highest dose activity change, negative = inhibition, actives largely listed as inhibitors | Recombinant GPT2, coupled pyruvate oxidase/HRP Amplex Red fluorescence; note: nearly all actives have a fitted effect of over 60% in size
Target sequence (Q8TD30 whole entry, looked up): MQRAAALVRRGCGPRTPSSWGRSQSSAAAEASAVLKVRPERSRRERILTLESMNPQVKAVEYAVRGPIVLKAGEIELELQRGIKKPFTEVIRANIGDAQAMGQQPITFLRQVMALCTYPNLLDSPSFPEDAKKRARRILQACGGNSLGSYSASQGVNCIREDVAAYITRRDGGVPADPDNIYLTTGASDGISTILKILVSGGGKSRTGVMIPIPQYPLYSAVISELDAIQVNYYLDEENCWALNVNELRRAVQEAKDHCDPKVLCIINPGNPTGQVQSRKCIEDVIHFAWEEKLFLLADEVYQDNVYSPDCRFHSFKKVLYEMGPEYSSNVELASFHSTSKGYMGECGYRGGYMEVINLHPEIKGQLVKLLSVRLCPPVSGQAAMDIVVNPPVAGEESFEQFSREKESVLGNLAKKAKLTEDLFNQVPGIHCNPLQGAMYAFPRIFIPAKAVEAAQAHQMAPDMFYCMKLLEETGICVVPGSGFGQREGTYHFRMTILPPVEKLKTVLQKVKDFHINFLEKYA
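GPT2 10ng/uL, a-KG 250uM, L-Ala 2mM, HEPES pH7.5 + 0.0001% Tween; 30 min RT. Then Amplex mix (PO/HRP/ThPP), 30 min RT dark, fluorescence. AOA 50uM used as positive control.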
FLuc inh – blocks purified firefly luciferase enzyme activity; P08659; Potency, µM (highest dose often 115 µM), usual class: inhibitors; 76,000 compounds, 2.5% hits; purified P. pyralis luciferase, luminescence, biochemical; note: nearly all actives have a fitted effect of over 65% in size
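Biochemical qHTS: compound (6-point titration) added to 10uM D-luciferin plus 10uM ATP in Tris acetate pH 7.5 buffer with Mg, Tween-20 and BSA, then purified enzyme at 10nM; light output imaged.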
NIH3T3 tox – NIH 3T3 cell cytotoxicity. NIH 3T3 viability, CellTiter-Glo ATP luminescence, 48-72 h. Potency, µM (series often up to 96.7 µM), without a hit: top-dose activity change, negative = cytotoxicity, most hits filed as inhibitors. 94,000 compounds, 4.3% hits. AID 1345082; note: nearly all actives have a fitted effect of over 55% in size
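NIH 3T3 cells at 400 cells/well received 23 nL of compound by pintool and were incubated 48 or 72 h at 37 °C. Viability was read as ATP-coupled CellTiter-Glo luminescence.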
hNpr1 antagonist – blocks ANP-stimulated signaling of human Npr1 receptor; AID 1347048; 76,000 compounds, 1.6% hits; P16066; Potency, µM (top dose mostly 46.3 µM), for inactives: top-dose activity change, negative = inhibition, hits mostly inhibitors; HEK293 hNpr1 GloSensor cGMP, ANP-stimulated luminescence; calls by dose curve; note: nearly all actives have a fitted effect of over 60% in size
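Compound pre-incubated 30 min at room temperature on GloSensor-loaded HEK293 cells stably carrying hNpr1 and the pGS-40F cGMP biosensor. Stimulation uses hNppA at 0.1 nM final; luminescence is taken at baseline and 20 min post-agonist.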
HEK293 tox – HEK 293 cell cytotoxicity; HEK 293 viability, ATP luminescence (CellTiter-Glo), 48-72 h; Potency, µM (series often up to 115 µM), for the others: at the top dose activity change, negative = cytotoxicity, actives largely listed as inhibitors; 94,000 compounds, 6.6% hits; AID 1345083; note: nearly all actives have a fitted effect of over 60% in size
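Viability of HEK 293 cells, plated at 250 cells/well, was judged by cellular ATP after compound treatment for 48 or 72 hr. Luminescence was imaged 10 min after CellTiter-Glo addition at room temperature.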
* = called active by the depositor; i = inactive; ? = inconclusive; / = no result shown; ! = not active in a repeat; [ ] = remark or other dose. Unless noted, calls come from the whole dose curve; as a rule, active = well fitted curve in the direction sought with a large enough effect; inconclusive = small, poorly fitted or top-dose-only effect, or another doubt; inactive = no such curve, though single readings can be large; an effect the other way counts as inactive or inconclusive. % is set by controls: 0 for no effect and ±100 for the full control effect; potency is the fitted concentration of half-maximal effect.

SMILES | GPT2 inh | FLuc inh | NIH3T3 tox | hNpr1 antagonist | HEK293 tox
O=C(Cc1c(F)cccc1Cl)N1C[C@@H](CO)[C@H](c2ccncc2)C1 | 2% | i | -34% | 2% | -2%
CN1C[C@H](NCc2cnn(C)c2)CCC[C@@H](C(=O)NC2CC2)CC1=O | -9%[88.5 µM] | i | i | -1%[70.6 µM] | -1%[172 µM]
Cc1noc2c(NCCN3CCOCC3)cc(-c3ccc(Cl)cc3)nc12 | -13%[88.5 µM] | i | ? | -3%[70.6 µM] | ?
CC1Oc2ccc(NS(=O)(=O)c3cccc(Cl)c3)cc2CN(Cc2ccccc2Cl)C1=O (configuration not stated) | -7% | i | 22µM* | -24% | ?
O=C(NCCC1=CCCCC1)C1(CCO)CC12CCOCC2 (configuration not stated) | i | i | -3% | 0% | -3%
COC(=O)c1ccc2nc(CO[C@H]3CN(Cc4cccnc4)C[C@H]3F)[nH]c2c1 | 3%[88.5 µM] | i | -14%[174 µM] | 2%[70.6 µM] | -28%[172 µM]
Cc1occc1C(=O)N1CCCn2ccnc2C1c1cnn(C)c1 (configuration not stated) | 1% | i | -4% | 5% | -11%
O=C(Cc1ccc(F)cc1)Nc1ccc2ncnc(N3CCCCC3)c2c1 | -9% | i | 35µM* | -16% | ?
CCN1c2cc(C(=O)Nc3cccc(F)c3)ccc2C(=O)N2CCCC21 (configuration not stated) | 0% | i | ? | 2% | ?
COc1cccc(-c2cc(-c3c(C)noc3C)c3cncn3c2)c1 | -5%[88.5 µM] | i | 40µM* | -15%[70.6 µM] | ?
CC1=C[C@@H](CNC(=O)Cn2cnnn2)[C@H](C(C)C)C[C@H]1Cc1nc2ccncc2[nH]1 | -3%[88.5 µM] | i | -26%[174 µM] | 2%[70.6 µM] | ?
CC(C)c1noc(-c2cn(C3CCN(C(=O)c4cccs4)CC3)nn2)n1 | ? | i | ? | 0% | ?
Cc1noc2c(NCCc3ccccn3)cc(-c3cccnc3)nc12 | -4%[88.5 µM] | i | ? | 3%[70.6 µM] | -13%[172 µM]
CC1=C[C@@H](CNc2ccccn2)[C@H](C(C)C)C[C@H]1Cc1nnc(-c2cncn2C)o1 | 3%[88.5 µM] | i | ? | -14%[70.6 µM] | 63µM*
COc1ccc(N2C(=O)CSC23CCN(C(=O)C2CCCC2)CC3)cc1 | i | i | ? | 2% | ?
COc1ccccc1CN1CC(CNC(=O)Nc2ccccc2)C2(C1)CN(c1ccccc1)C2 (configuration not stated) | -14% | i | ? | -15% | 79µM*
Cc1ccc(-c2cccc(CN3CCCC(NC(=O)Cc4cccc(Cl)c4)C3)c2)cc1Cl (configuration not stated) | i | / | -14% | / | i
CCOC(=O)c1cccc(NC(=O)c2cnc(-c3ccc(C)cc3)nc2-c2ccncc2)c1 | -17% | i | -16% | -15% | ?
Cc1ccc(CNC(=O)Cn2cccc2-c2nc(-c3ccc4c(c3)OCO4)no2)cc1 | i | i | -31% | 1% | ?
C=C1CCC2C(C)(C(=O)O)CC(O)CC2(C)C1CC/C(C)=C/C(=O)O (configuration not stated) | i | / | / | / | /
COc1ccc(C(=O)N2CCC(c3n[nH]c(=O)n3-c3ccc(C)cc3)CC2)cc1OC | -13% | i | ? | 0% | 33%
O=C(NCC(F)(F)F)c1cn2cc(-c3ccccc3)sc2n1 | i | / | 89µM* | / | ?
COc1ccc(S(=O)(=O)NC[C@@H]2C=C(C)[C@H](CC(=O)N(C)Cc3cccnc3)C[C@H]2C(C)C)cc1 | -11% | i | 10µM* | -12% | ?
CC1=NS(=O)(=O)N(Cc2ccccc2)C=C1C(=O)OCc1nc(-c2cccs2)no1 | 2% | i | ? | -20% | ?
CNC(=O)c1cc(C)nc2onc(C3CCN(C(=O)c4ccc(Cl)cc4)CC3)c12 | / | / | -10% | / | i
SMILES | GPT2 inh | FLuc inh | NIH3T3 tox | hNpr1 antagonist | HEK293 tox
COC1CCN(c2ccc3nnc(-c4ccccn4)n3n2)CC1 | i | i | 50µM* | 6%[70.6 µM] | -10%[172 µM]
Cn1ccc2c(C(=O)NCCC(N)=O)nc(-c3cccc(C(F)(F)F)c3)cc21 | -9%[88.5 µM] | i | ? | 3%[70.6 µM] | 89µM*
CC(=O)Oc1ccccc1C(=O)Nc1ccc2c(c1)CN(Cc1ccc(Cl)cc1)C(=O)C(C)O2 (configuration not stated) | -6% | i | 25µM* | ? | ?
Cc1ccccc1-c1ccnc(-c2nnc(C)n2Cc2ccncc2)c1 | -29%[88.5 µM] | i | -15%[138 µM] | 0%[70.6 µM] | ?
COCC[C@]1(O)CCN(C(=O)Nc2cccc(SC)c2)C[C@H]1C | -12% | i | -1% | 1% | -29%
Cc1ccc(NC(=O)c2ccc3c(c2)N(S(C)(=O)=O)CC3)cc1 | i | 1.3µM* | -19% | ? | ?
CC1(C)[C@H]2CC[C@@H](CNC(=O)Cc3cccc(Cl)c3)[C@@H]1C2 | i | i | ? | 8%[70.6 µM] | 100µM*
CNC(=O)CCn1ncc2cc(OCc3ccccc3-c3ccccc3COC)ccc21 | 0%[88.5 µM] | i | ? | -7%[70.6 µM] | 89µM*
COC(=O)c1ccccc1S(=O)(=O)N1CCC(c2cc(-c3cccc(C)c3)n[nH]2)CC1 | i | i | 40µM* | 1% | 45µM*
O=C(NCCOc1ccccc1)c1nc2c(o1)CCN(Cc1ccsc1)CC2 | i | i | ? | -11%[70.6 µM] | ?
CC(C)Oc1ccc(CN2CCC(CO)(CN3CCCC3)CC2)cc1Cl | i | i | 32µM* | -3% | 25µM*
COc1ccc(CN2Cc3[nH]cnc3C[C@H]2C(=O)NCc2ccc(C#N)cc2)c2ccccc12 | -2% | i | 79µM* | -19% | ?
O=C(Nc1ccc2ncnc(N3CCCCC3)c2c1)c1cc(F)ccc1F | 0% | i | ? | -17% | ?
CC1Oc2ccc(NC(=O)c3ccc(Cl)cc3)cc2CN(C(C)C)C1=O (configuration not stated) | i | i | 40µM* | ? | ?
COCCC(=O)N1CCC2(CC1)CC(N(Cc1ccc(F)cc1)C1CC1)CCO2 (configuration not stated) | i | i | -7% | -2% | -17%
CCN(Cc1ccccc1)c1ncncc1-c1nc(-c2ccccc2)no1 | -5% | i | ? | -24% | 79µM*
Cn1ncc2c(C(=O)NCCc3ccc(Cl)cc3)cc(C(C)(C)C)nc21 | -10%[88.5 µM] | / | ? | / | 40µM*!
O=C(C1CCCC1)N1CCC2(CC1)CC(c1cccc(C(F)(F)F)c1)=NO2 | / | / | ? | / | 45µM*
COc1cccc(C(CC(=O)NCc2ccc3c(c2)OCO3)c2c[nH]c3ccccc23)c1OC (configuration not stated) | i | i | ? | 0% | ?

High-throughput results deposited in PubChem by National Center for Advancing Translational Sciences (NCATS).
